The supplement of paper PMC10498489
The whole screen tested about 2,300 compounds, of which about 330 (14%) showed activity.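 Rule for the calls: active = median modified Z-score above 1.96; inactive = 1.96 or below.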 Not all results are given here.

test system: HepG2 Srxn1-GFP reporter cells (+30 nM CDDO-Me); test: Srxn1-GFP intensity median modified Z-score relative to plate median; higher = stronger NRF2 / oxidative stress reporter activation, active = hit call of the paper; settings: 10 µM; exposure time: 24h
Summary of the method: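 Values give the median, over replicates, of the modified Z-score of GFP intensity on each plate. HepG2 Srxn1-GFP BAC reporter cells were co-treated for 24 h with an NRF2 activator at 30 nM and compound at 10 μM (≤0.1% DMSO) in three replicate plates, then analysed per cell for cytoplasmic GFP on confocal images with at least 100 cells. Scaling used 1.4826 × median absolute deviation.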

Srxn1-GFP intensity median modified Z-score, active:
Oc1c(Cl)cc(Cl)c(Cl)c1Cc1c(O)c(Cl)cc(Cl)c1Cl [euspeclibcmpd146] 44.1, O=C(Nc1cc(Cl)cc(Cl)c1O)c1c(O)c(Cl)cc(Cl)c1Cl [euspeclibcmpd2236] 4.91, COc1ccc(CCN(C)CCCC(C#N)(c2ccc(OC)c(OC)c2)C(C)C)cc1OC (stereo not drawn) [euspeclibcmpd958] 5.38, Cc1cccc(Nc2ccccc2C(=O)O)c1C [euspeclibcmpd373] 2.69, CS(C)(=O)=O [euspeclibcmpd1496] 20.2, C=C(CC)C(=O)c1ccc(OCC(=O)O)c(Cl)c1Cl [euspeclibcmpd119] 14, Cc1[nH]c(C)c(Cl)c(=O)c1Cl [euspeclibcmpd744] 6.67, Cc1ccc2[nH]c3c(c2c1)CC(Nc1ccc(CCC(=O)N2CCCC2)cc1)CC3 (stereo not drawn) 4.66, CC(=O)Oc1ccccc1C(=O)O [euspeclibcmpd28] 61, CC(C=C/C=C(C)/C=C/C1=C(C)CCCC1(C)C)=CC(=O)O [euspeclibcmpd2414] 3.46, CN(C)c1ccc2nc3ccc(N(C)C)cc3[s+]c2c1 [euspeclibcmpd789] 9.06

Srxn1-GFP intensity median modified Z-score, inactive:
C[C@H](CCC(=O)O)[C@H]1CCC2C3C(=O)CC4CC(=O)CC[C@]4(C)C3CC(=O)[C@@]21C (stereo partly drawn) [euspeclibcmpd2057] -0.197, CN(C)CCCN1c2ccccc2Sc2ccccc21 [euspeclibcmpd252] 0.744, O=C(OOC(=O)c1ccccc1)c1ccccc1 [euspeclibcmpd511] -0.314, COc1ccc(C(=O)/C=C/c2cccc(Cl)c2)cc1 0.75, CC(O)CN(CCN(CC(C)O)CC(C)O)CC(C)O (stereo not drawn) [euspeclibcmpd990] -0.227, N=c1[nH]c(C(CCC(=O)O)C(=O)N=C2C(=O)N3C(C(=O)O)=CCS[C@H]23)cs1 (stereo partly drawn) [euspeclibcmpd717] -0.318, N=c1[nH]c(=O)c2c([nH]1)=NCC(CNc1ccc(C(=O)N[C@H](CCC(=O)O)C(=O)O)cc1)N=2 (stereo partly drawn) [euspeclibcmpd1474] 0.016, N#CCSc1nnc(-c2ccc(Br)cc2)n1C1CCCCC1 1.88, O=C(O)[C@H](O)[C@@H](O)[C@H](O)[C@H](O)CO [euspeclibcmpd2450] 0.571, Nc1ccc(S(=O)(=O)N=c2ccc(Cl)n[nH]2)cc1 [euspeclibcmpd398] -0.684, NC(=O)COC(=O)c1ccccc1Nc1cccc(C(F)(F)F)c1 1.26, Cc1cccc(Nc2ccccc2C(=O)O)c1C 0.337, CC(=O)OCC(=O)[C@@]1(O)CCC2C3CC=C4CC(=O)C=C[C@]4(C)[C@@]3(Cl)[C@@H](Cl)C[C@@]21C (stereo partly drawn) [euspeclibcmpd1222] -0.43, NC(CCC(=O)NC(CS)C(=O)NCC(=O)O)C(=O)O (stereo not drawn) [euspeclibcmpd132] 1.19, O=C(NCCN1CCOCC1)NC(=O)c1ccc(Cl)cc1 1.77, O=C(Cc1c[nH]c2ccccc12)NCCc1c[nH]c2ccccc12 1.76, CON(C)C(=O)c1cc(-c2ccccc2)nc2ccccc12 1.63, CC=C(C1=CC(=O)C=CC1=O)c1ccccc1 [euspeclibcmpd1643] 1.51, O=Cc1ccccc1O[C@@H]1O[C@H](CO)[C@H](O)[C@@H](O)[C@H]1O [euspeclibcmpd1574] 0.476, COC(=O)C1OC(=O)C2OC23[C@@]1(C)CCC1[C@]2(C)C(C[C@@H](O)[C@]13C)C(C)(C)[C@H](OC(C)=O)C[C@@H]2OC(C)=O (stereo partly drawn) [euspeclibcmpd2102] -0.135, C[C@]12CCC(=O)CC1=CC=C1C2CC[C@@]2(C)C1CC[C@@]21CCC(=O)O1 (stereo partly drawn) [euspeclibcmpd726] 0.642, Cc1ccc(N2CC(C(=O)NCCCn3ccnc3)CC2=O)c(F)c1 (stereo not drawn) 1.07, C#C[C@]1(O)CCC2C3CCC4=Cc5oncc5C[C@]4(C)C3CC[C@@]21C (stereo partly drawn) [euspeclibcmpd81] -0.371, CN[C@H](CC(C)C)C(=O)NC1C(=O)N[C@@H](CC(N)=O)C(=O)N[C@H]2C(=O)Nc3c(O)[nH]c(c(O)[nH]c(=C(O)O)c4cc(O)cc(O)c4c4cc3ccc4O)[C@H](O)c3ccc(c(Cl)c3)Oc3cc2cc(c3O[C@@H]2OC(CO)[C@@H](O)[C@H](O)[C@H]2O[C@H]2C[C@](C)(N)[C@H](O)[C@H](C)O2)Oc2ccc(cc2Cl)[C@H]1O (stereo partly drawn) [euspeclibcmpd319] 0.197, CC(=O)C(N)C(O)O (stereo not drawn) [euspeclibcmpd1109] -0.112, CC(=O)C(N)C(O)O (stereo not drawn) [euspeclibcmpd2348] -0.525, CN(C)[C@@H]1C(O)=C(C(N)=O)C(=O)[C@@]2(O)C(O)c3c(c(O)c4c(Cl)ccc(O)c4c3O)C[C@@H]12 (stereo partly drawn) [euspeclibcmpd85] -0.132, CC(NC(CCc1ccccc1)C(=O)O)C(=O)N1Cc2ccccc2CC1C(=O)O (stereo not drawn) [euspeclibcmpd841] -0.626, O=C(OCc1cc([N+](=O)[O-])cc2c1OCOC2)C12CC3CC(CC(Br)(C3)C1)C2 1.38, O=c1ccn([C@@H]2O[C@H](CO)[C@@H](O)[C@H]2O)c(=O)[nH]1 [euspeclibcmpd2258] -0.304, Cc1n[nH]c(=NS(=O)(=O)c2ccc(N)cc2)s1 [euspeclibcmpd277] -0.64, O=C1CC(c2ccc(O)cc2)Oc2ccccc21 (stereo not drawn) [euspeclibcmpd2144] -0.183, CC1(O)CCOC(=O)C1 (stereo not drawn) [euspeclibcmpd1666] -0.384, CC(CCC(=O)O)[C@H]1CCC2C3CC[C@@H]4CCCC[C@]4(C)C3CC[C@@]21C (stereo partly drawn) [euspeclibcmpd1329] 1.64, C[C@@H]1CC[C@@]2(OC1)OC1CC3C4CC=C5C[C@@H](O)CC[C@]5(C)C4CC[C@]3(C)C1[C@@H]2C (stereo partly drawn) [euspeclibcmpd1355] -0.393, O=C(O)c1cccnc1 [euspeclibcmpd2043] -0.519, COc1ccc2c(C)cc(=O)oc2c1 [euspeclibcmpd1528] -0.287, CC(=O)O[C@]1(C(C)=O)CCC2C3=CC(C)=C4CC(=O)CCC4(C)C3CCC21C (stereo partly drawn) [euspeclibcmpd180] 0.562, CN(CCOC(c1ccccc1)c1ccccc1)S(C)(=O)=O 1.57, CCCc1nn(C)c2c(=O)nc(-c3cc(S(=O)(=O)N4CCN(C)CC4)ccc3OCC)[nH]c12 [euspeclibcmpd1008] -0.649, CCN(CC)CCNC(=O)c1ccc(I)cc1 0.454, CC(CN(C)C)CN1c2ccccc2CCc2ccccc21 (stereo not drawn) [euspeclibcmpd531] 0.095, C[C@]12CCC(=O)CC1=CCC1C2[C@@H](O)C[C@@]2(C)C1CC[C@]2(O)C(=O)CO (stereo partly drawn) [euspeclibcmpd5] -0.578, C/C(=C\CO)CC[C@H](C)CCC[C@H](C)CCCC(C)C [euspeclibcmpd1621] -0.0936, NC(COCc1ccccc1)C(=O)O (stereo not drawn) [euspeclibcmpd2285] -0.141, CCC(=O)c1c(O)cc(O)cc1O [euspeclibcmpd1034] 0.366, C[C@@H]1CC2C3CC(F)=C4CC(=O)C=C[C@]4(C)[C@@]3(F)[C@@H](O)C[C@]2(C)[C@@]1(O)C(=O)CO (stereo partly drawn) [euspeclibcmpd415] -0.177, Cn1c(=O)c2nc(Br)[nH]c2n(C)c1=O [euspeclibcmpd2124] -0.455, O=C1C(CCC(O)c2ccc(F)cc2)[C@@H](c2ccc(O)cc2)N1c1ccc(F)cc1 (stereo partly drawn) [euspeclibcmpd714] 1.03, OC(COC(c1ccccc1)c1ccccc1)CN1CCN(/C=C/Cc2ccccc2)CC1 (stereo not drawn) 0.401, O=C(O)c1ccc(S(=O)(=O)N(Cl)Cl)cc1 [euspeclibcmpd144] -0.332, O=C(O)[C@]1(O)C[C@@H](O)[C@@H](O)[C@H](O)C1 [euspeclibcmpd1500] -0.119, C=c1cc(O)c2c(O)c3c(O)c(=C)cc(O)c3c(O)c2c1O [euspeclibcmpd2077] -0.258, O=C(OCC(=O)N1CCCC1)c1sc2cc(Cl)cc(Cl)c2c1Cl 0.374, NC(Cc1cc(I)c(Oc2ccc(O)c(I)c2)c(I)c1)C(=O)O (stereo not drawn) [euspeclibcmpd346] -0.0135, NC(=O)N1c2ccccc2CC(=O)c2ccccc21 [euspeclibcmpd673] -0.538, CC(C)NS(=O)(=O)C1CCN(C(=O)CCS(=O)(=O)C2CCCC2)C1 (stereo not drawn) 1.14, COc1ccc2[nH]cc(CCNC(C)=O)c2c1 [euspeclibcmpd1720] -0.164, O=C(O)c1ccccc1 [euspeclibcmpd2047] 0.122, O=C(O)C1[C@H]2C[C@H]3c4[nH]c5ccccc5c4CCN3C[C@@H]2CC[C@@H]1O (stereo partly drawn) [euspeclibcmpd1655] -0.233, Cc1[nH]oc(=NS(=O)(=O)c2ccc(N)cc2)c1C [euspeclibcmpd283] -0.063, OC[C@H](O)C(O)[C@@H](O)CO [euspeclibcmpd2128] -0.222
